In PubChem BioAssay (Tox21) one finds Potency and outcome data, which are given here for 22 compounds.

Several values for one entry are separate records, joined by “and”; a condition that tells them apart may be missing. Equal entries are not always repeated. Inconclusive results are not listed. The source holds several records for some structures; these can differ, active in one and inactive in another. Activity calls are given as the source filed them. Unless noted, calls follow the shape of the dose curve; as a rule, active = well fitted curve in the direction sought with a large enough effect in the repeat runs; inconclusive = weak or mixed curves; inactive = no such curve, though single readings can be large; an effect the other way counts as inactive or inconclusive.

Experiment [1] is described as follows: qHTS assay for small molecule agonists of the p53 signaling pathway (AID 651631; calls by dose curve; also: nearly all actives have a fitted effect of over 15% in size; also: potency is read from the fitted curve at half-maximal effect). In a few lines: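 p53RE-bla HCT-116 cells; compounds 16 h, 37 °C; LiveBLAzer B/G FRET substrate 2 h RT; fluorescence intensity read-out, qHTS format.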
A general note: In qHTS, concentration-response curves come from the screen itself.

Experiment [2] can be described thus: qHTS assay for small molecules that induce genotoxicity in human embryonic kidney cells expressing luciferase-tagged ATAD5 (AID 651632). Also: nearly all actives have a fitted effect of over 15% in size. Also: potency is read from the fitted curve at half-maximal effect. In a few lines:
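Increased luciferase signal from ATAD5-tagged reporter cells indicates DNA-damage-driven ATAD5 induction. HEK293T cells are treated for 16 hr at 37C before detection with Amplite.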

Experiment [3] is described as follows: qHTS assay for small molecule agonists of the p53 signaling pathway - cell viability (AID 651633; calls by dose curve; also: nearly all actives have a fitted effect of over 30% in size; also: potency is read from the fitted curve at half-maximal effect). The method, boiled down:
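Viability counter-read: CellTiter-Glo luminescence (30 min, room temperature) in the same p53RE-bla plates. These plates had been exposed to compounds for 16 h at 37 C.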

The nature of experiment [4]: qHTS assay for small molecules that induce genotoxicity in human embryonic kidney cells expressing luciferase-tagged ATAD5 - cell viability (AID 651634; calls by dose curve; also: nearly all actives have a fitted effect of over 25% in size; also: potency is read from the fitted curve at half-maximal effect). In a few lines: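 Cytotoxicity counterscreen in HEK293T cells bearing an ATAD5-luciferase reporter: live-cell protease activity measured by CellTiter-Fluor fluorescence after 15.5 hr compound exposure.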
The nature of experiment [5]: qHTS assay for small molecule disruptors of the mitochondrial membrane potential - cell viability (AID 720634; calls by dose curve; also: nearly all actives have a fitted effect of over 20% in size; also: potency is read from the fitted curve at half-maximal effect). The method, boiled down:
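After overnight attachment at 37 C, HepG2 cells received compound or DMSO vehicle for 1 hr. Viability is then taken from ATP-driven luminescence following a 30 min room-temperature CellTiter-Glo step.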

A short description of experiment [6]: qHTS assay to test for compound auto fluorescence at 590 nm (red) in HepG2 cells (AID 720674). In a few lines:
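We screened compounds on adherent HepG2 cells, incubating them for an hour at 37 C in 5% CO2 before reading emission at 590 nm under 540 nm excitation; values reflect equivalence to Rose Bengal sodium fluorescence.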

A short description of experiment [7]: qHTS assay to test for compound auto fluorescence at 535 nm (green) in HepG2 cells (AID 720675).
Experiment [8] is described as follows: qHTS assay to test for compound auto fluorescence at 460 nm (blue) in HEK293 cells (AID 720678). In a few lines: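 Triamterene serves as the blue fluorophore standard. Compound signal at 405/460 nm is read in HEK293 wells (2,000 cells, 10% dialyzed FBS) after overnight treatment at 37C.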
Experiment [9] in a line: qHTS assay to test for compound auto fluorescence at 590 nm (red) in HEK293 cells (AID 720679). In a few lines:
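We plated HEK293 cells in 10% dialyzed FBS medium, let them adhere for 4-5 hr, then added 23 nL compound. Overnight at 37C and 5% CO2 preceded fluorescence measurement at 540/590nm.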

The nature of experiment [10]: qHTS assay for small molecule disruptors of the mitochondrial membrane potential (AID 720635). Also: potency is read from the fitted curve at half-maximal effect. The method, boiled down: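 Mitochondrial membrane potential tracked with Mito-MPS dye, red aggregates (ex 540/em 590 nm) against green monomers (ex 490/em 535 nm). Compound treatment 1 hr at 37C, dye 30 min in HepG2.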

Regarding `CC[C@@H](N)CO`, the Potency entry in [1], in experiment [2], in experiment [3], in [4], in experiment [5] and in experiment [7] was “inactive” in each case. Moreover, in [8], the Potency entry was “inactive”. The compound was classed as inactive in experiment [6] and in experiment [9].

As for `CC(=O)CC(C)=O`, the Potency result in experiment [1], in [2], in experiment [3], in experiment [4], in experiment [5] and in [7] was “inactive” each time. Besides, the Potency result in [8] is “inactive”. Also, the compound was called inactive in experiment [6] and in experiment [9].

Take `O=C(O)c1cc(Cl)cc(Cl)c1`: the Potency result in [1], in experiment [2], in experiment [3], in experiment [4], in experiment [5] and in experiment [10] was “inactive” throughout. Moreover, the Potency entry in experiment [7] and in [8] was “inactive” throughout. Further, the result in [6] and in [9] was inactive.

With `CCOc1ccccc1C(N)=O`, the Potency entry in experiment [1], in [2], in [3], in [4], in experiment [5] and in experiment [10] was “inactive” each time. For the same compound, the Potency entry in experiment [7] is “inactive”. Moreover, the compound was called inactive in experiment [6] and in [9].

As to `NC(Cc1ccc(Cl)cc1)C(=O)O` (configuration not stated), the Potency result in experiment [1], in [2], in [3], in [4], in [5] and in [7] was “inactive” in each case. For the same compound, the Potency result in experiment [8] was “inactive”. Besides, the outcome in experiment [6] and in [9] was inactive.

Consider `CC1COC(=O)O1` (configuration not stated), for which the Potency entry in [1], in [2], in [3], in [4], in experiment [10] and in [7] was “inactive” throughout. In addition, the Potency entry in [8] was “inactive”. Besides, the compound was called inactive in experiment [6] and in experiment [9].

Consider `C/C=C/c1ccc(OCC)c(O)c1`, for which the Potency entry in experiment [1], in experiment [2], in experiment [3], in [4], in experiment [5] and in [7] was “inactive” throughout. Also, in [10], the Potency was 48.6 µM (active). Also, the call in experiment [6] and in [9] was inactive.

`CCOC(=O)C(C)C(C)=O` (configuration not stated): the Potency result in experiment [1], in experiment [2], in experiment [3], in [4], in [5] and in experiment [10] was “inactive” in each case. Further, the Potency entry in [7] and in experiment [8] was “inactive” in each case. Also, the result in [6] and in experiment [9] was inactive.

`CCCCOCCOC(=O)c1ccccc1C(=O)OCCOCCCC`: the Potency entry in experiment [1], in [2], in [3], in [4], in [5] and in experiment [7] was “inactive” throughout. Also, the Potency result in [8] is “inactive”. Further, the outcome in [6] and in [9] was inactive.

Turning to `CC(=O)N[C@@H](CS)C(=O)O`, the Potency entry in [1], in experiment [2], in experiment [3], in [4], in [5] and in experiment [7] was “inactive” throughout. Also, the Potency result in experiment [8] is “inactive”. Moreover, the outcome in [6] and in experiment [9] was inactive.

For the compound `Nc1cc(Cl)c(-c2cc(Cl)c(N)cc2Cl)cc1Cl`, the Potency in [1] is 68.5 µM (active) and 68.6 µM (active); in experiment [2] it was 13.7 µM (active); in experiment [3], 61.1 µM (active) and 54.5 µM (active); in experiment [4], 30.6 µM (active); in [5], 48.5 µM (active) and 54.5 µM (active); in [10], 9.68 µM (active) and 13.7 µM (active). Further, the result in experiment [6] and in experiment [9] was inactive. The Potency result in experiment [7] and in experiment [8] was “inactive” in each case.

In the case of `Nc1cc(S(=O)(=O)O)cc2cc(S(=O)(=O)O)cc(O)c12`, the Potency entry in experiment [1], in experiment [2], in experiment [3], in [4], in experiment [5] and in [10] was “inactive” throughout. In addition, the Potency entry in experiment [7] was “inactive”. Also, the call in [6] and in [9] was inactive.

On to `CC(=O)OCCOCCOCCOC(C)=O`, for which the Potency result in [1], in [2], in experiment [3], in experiment [4], in experiment [5] and in experiment [10] was “inactive” each time. Also, the Potency result in experiment [7] and in experiment [8] was “inactive” each time. Also, the call in experiment [6] and in experiment [9] was inactive.

In the case of `CC1=CC(=O)c2ccccc2C1=O`, the Potency in experiment [1] was 38.6 µM (active); in experiment [3], 24.3 µM (active); in experiment [5] it was “inactive and 54.5 µM (active)”. In addition, the Potency result in [2], in experiment [4], in experiment [7] and in [8] was “inactive” throughout. Moreover, the call in experiment [6] and in [9] was inactive.

In the case of `c1ccc2n[nH]nc2c1`, the Potency result in experiment [1], in [2], in [3], in experiment [4], in experiment [10] and in [7] was “inactive” in each case. The Potency result in experiment [8] was “inactive”. The call in experiment [6] and in experiment [9] was inactive.

Regarding `COC(=O)[C@H]1[C@H]2C[C@@H]3c4[nH]c5cc(OC)ccc5c4CCN3C[C@H]2C[C@@H](OC(=O)c2cc(OC)c(OC)c(OC)c2)[C@@H]1OC`, the Potency entry in experiment [1], in [2], in [3], in experiment [4], in experiment [5] and in experiment [7] was “inactive” throughout. In addition, the Potency result in experiment [8] is “inactive”. For the same compound, the Potency in experiment [10] is 48.5 µM (active). Also, the compound was classed as inactive in experiment [6] and in experiment [9].

With `CC(C)(C)c1ccccc1`, the Potency entry in experiment [1], in experiment [2], in [3], in [4], in experiment [5] and in experiment [7] was “inactive” in each case. Further, the Potency entry in experiment [8] is “inactive”. The compound was called inactive in [6] and in [9].

Take `O=S(=O)(O)c1ccc2nc(-c3ccccc3)[nH]c2c1`: the Potency result in experiment [1], in experiment [2], in experiment [4], in experiment [10], in [7] and in [8] was “inactive” each time. Also, the Potency in experiment [3] was 9.44 µM (active) and 26 µM (active); in experiment [5], 9.44 µM (active) and 26 µM (active). Moreover, the compound was called inactive in experiment [6] and in [9].

Regarding `Nc1nc2ccccc2[nH]1`, the Potency result in experiment [1], in [2], in [3], in experiment [4], in experiment [5] and in experiment [10] was “inactive” each time. Besides, the Potency entry in experiment [7] and in [8] was “inactive” each time. The compound was classed as inactive in experiment [6] and in experiment [9].

For `NC(N)=NC(=O)Cc1c(Cl)cccc1Cl`, the Potency entry in experiment [1], in experiment [2], in [3], in experiment [4], in [5] and in [10] was “inactive” throughout. Also, the Potency entry in [7] and in experiment [8] was “inactive” each time. In addition, the call in [6] and in [9] was inactive.

`O=c1n(CC2CO2)c(=O)n(CC2CO2)c(=O)n1CC1CO1` (configuration not stated): the Potency was 13.3 µM (active) and 8.58 µM (active) and 8.63 µM (active) in [1]; 23.7 µM (active) and 24.2 µM (active) and 54.5 µM (active) in experiment [2]. Further, the Potency result in experiment [3], in [4], in [5], in experiment [10], in experiment [7] and in experiment [8] was “inactive” throughout. In addition, the call in [6] and in experiment [9] was inactive.

As to `COC(=O)c1cccc(C(=O)OC)c1`, the Potency entry in [1], in experiment [2], in experiment [3], in experiment [4], in experiment [5] and in experiment [10] was “inactive” in each case. Moreover, the Potency result in [7] was “inactive”. For the same compound, the result in [6] and in [9] was inactive.
